Source: PubChem BioAssay AID588852 (The Scripps Research Institute Molecular Screening Center, 2011)
The campaign covered roughly 360,000 compounds. About 4,600 (1.3%) were called active. This is one part of a sample in which actives are shown more often than they occur.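 Rule for the calls: active = percent inhibition above its own plate's cutoff, namely the mean of that plate's compound wells plus 3 SD; inactive = the rest.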

What follows are molecules tested against Muscarinic acetylcholine receptor M1 (Homo sapiens) (UniProt P11229) (assay: human M1 muscarinic receptor antagonists, primary screen, CHO-K1 cells, Fluo-8 calcium fluorescence, 1536-well (AID 588852;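 note: peak over basal fluorescence ratio during 140 s after agonist addition; 0% = ACh EC80 plus DMSO and 100% = DMSO alone without agonist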)). Conditions: CHO-K1 hM1, Fluo-8 calcium fluorescence, ACh EC80 antagonist; at 3 µM; active compounds read high.
Sequence of Muscarinic acetylcholine receptor M1 (Homo sapiens) (P11229 whole entry, looked up): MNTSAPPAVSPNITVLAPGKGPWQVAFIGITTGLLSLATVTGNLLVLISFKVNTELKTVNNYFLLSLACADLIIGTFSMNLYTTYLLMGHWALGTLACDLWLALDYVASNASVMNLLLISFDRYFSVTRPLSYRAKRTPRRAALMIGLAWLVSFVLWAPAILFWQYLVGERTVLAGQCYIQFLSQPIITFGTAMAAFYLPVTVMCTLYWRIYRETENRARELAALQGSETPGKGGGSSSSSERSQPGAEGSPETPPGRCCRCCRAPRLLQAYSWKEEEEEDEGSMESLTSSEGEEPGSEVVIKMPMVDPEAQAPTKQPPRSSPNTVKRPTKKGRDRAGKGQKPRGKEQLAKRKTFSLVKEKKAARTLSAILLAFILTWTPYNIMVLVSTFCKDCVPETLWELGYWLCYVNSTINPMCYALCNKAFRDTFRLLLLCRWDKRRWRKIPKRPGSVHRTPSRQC

SMILES	inhibition
Clc1ccc2nc3c(c(-c4ccccc4)c2c1)CNCC3	5.52% (inactive)
c1ccc(C(CN2CCCCC2)c2ccccc2)cc1	50% (active)
CC1CCCCN1Cc1cccnc1 (stereo not given)	3.5% (inactive)
CC(=NCc1ccc2c(c1)OCO2)c1c(O)[nH]c(=O)[nH]c1=O	-24.2% (inactive)
CCN(CC)P(=O)(Oc1cccc(C)c1)N(CC)CC	-22.1% (inactive)
OC(CNC1CCCCC1)c1ccccc1 (stereo not given)	-2.05% (inactive)
COC(=O)C1=C(c2ccccc2OCc2ccccc2)C[C@@H]2CC[C@H]1N2C(=O)NCc1ccc(OC)cc1	18.3% (inactive)
CCOc1cccc(=NC2CCCCC2)c2c(C)[nH]c(C)c12	-4.64% (inactive)
Cc1ccc(CN2CCCC(C(=O)c3ccc4c(c3)OCO4)C2)cc1C (stereo not given)	84.4% (active)
CCOC(=O)C1(c2ccccc2)CCN(CC(O)c2ccc(NC(C)=O)cc2)CC1 (stereo not given)	-8.72% (inactive)
O=C(c1cc2nc(-c3ccccc3)cc(-c3ccccc3)n2n1)N1CCC2(CC1)OCCO2	-31% (inactive)
CCCCC(=O)N/N=C/c1c(O)n(CC)c(=S)n(CC)c1=O	-7.53% (inactive)
Cc1ccsc1C(=O)C1CCCN(Cc2ccc(O)cc2)C1 (stereo not given)	7.02% (inactive)
COC(=O)C1=C(c2cccc(OCc3ccccc3)c2)C[C@@H]2CC[C@H]1N2C(=O)NNCc1ccccc1	18.8% (inactive)
CCn1cc(CN2CCCC(C(=O)c3cccc(C(F)(F)F)c3)C2)cn1 (stereo not given)	30.8% (inactive)
CC(C(=O)Nc1ccc(Cl)cc1Cl)N1CC=C(c2ccccc2)CC1 (stereo not given)	18.7% (inactive)
Cc1nn(Cc2ccccc2Cl)c(Cl)c1C(=O)OC(C(=O)NC(N)=O)C(C)C (stereo not given)	-7.79% (inactive)
CC1(C)C(c2ccccc2)=NC(c2cccnc2)=[N+]1[O-]	-21% (inactive)
COc1ccc(C(=O)C2CCCN(Cc3ccc(C)s3)C2)cc1OC (stereo not given)	52.6% (active)
CCOC(=O)C1(Cc2ccc(Cl)cc2)CCN(C(C)CCn2cccn2)CC1 (stereo not given)	22.2% (inactive)
C=CCN1C(=O)NC(=O)/C(=C/c2ccc(OCC(=O)Nc3ccc(C)cc3)cc2)C1=O	-8.3% (inactive)
CCOC(=O)CNC(=O)N1Cc2cc(N3CCCCC3)ccc2-n2nncc2C1	-0.57% (inactive)

SMILES	inhibition
O=C(NC1CCCCC1)N1Cc2cc(N3CCCCC3)ccc2-n2nncc2C1	6.05% (inactive)
S=C(NCCc1ccccc1)N1Cc2cc(N3CCOCC3)ccc2-n2nncc2C1	-7.43% (inactive)
COc1ccc(-n2nnnc2C(c2cccc3ccccc23)N2CCC(n3c(=O)[nH]c4ccccc43)CC2)cc1 (stereo not given)	103% (active)
CC[N+]1(C)CCCC(OC(=O)C(O)(c2ccccc2)c2ccccc2)C1 (stereo not given)	97.3% (active)
CC1CCCN1CCC(C(N)=O)(c1ccccc1)c1ccccc1 (stereo not given)	98.5% (active)
COc1cccc(C(c2nnnn2-c2ccc3c(c2)OCCO3)N2CCC3(CC2)C(=O)NCN3c2ccccc2)c1OC (stereo not given)	-16.2% (inactive)
CC(CC(C#N)(c1ccccc1)c1ccccc1)N1CCCCC1 (stereo not given)	75.2% (active)
COc1cccc(CN2CCCC(C(=O)c3ccccc3SC)C2)c1O (stereo not given)	23.3% (inactive)
Cc1cc(OCc2cc(C(=O)O)oc2C)c2c3c(c(=O)oc2c1)CCCC3	-3.16% (inactive)
CC(=O)NCC1=C(c2ccc3ccccc3c2)C[C@@H]2CC[C@H]1N2Cc1ccco1	-9.51% (inactive)
COC(=O)CN1C(=O)C2(C(C(=O)OC)=C(N)Oc3ccccc32)C2=C1CC(C)(C)CC2=O (stereo not given)	-6.88% (inactive)
O=C(Nc1cccc(OC(=O)N2CCCCC2)c1)N1CCOCC1	12.4% (inactive)
CSCCC(c1nnnn1C(C)(C)C)N1CCC(n2c(=O)[nH]c3ccccc32)CC1 (stereo not given)	-5.89% (inactive)
Cn1c(O)c(C(=Nc2ccc(F)cc2)c2ccccc2)c(=O)n(C)c1=O	-7.87% (inactive)
O=c1[nH]c2ccccc2n1C1CCN(C(c2ccccc2)c2nnnn2Cc2ccccc2)CC1 (stereo not given)	-3.28% (inactive)
COC(=O)C(c1ccccc1)N1CCCCCC1 (stereo not given)	-0.1% (inactive)
COc1ccc(-c2nc(CS(=O)CC(=O)N3CCC4(CC3)OCCO4)c(C)o2)cc1 (stereo not given)	-12.6% (inactive)
O=C(COc1ccc2ccccc2c1)N1CCN(Cc2ccncc2)CC1	14.5% (inactive)
CCOC(=O)C1SC2(C(F)(F)C(F)F)CC1(O)c1c(c(OC)c3occc3c1OC)O2 (stereo not given)	46.3% (active)
CCOc1ccc(CN(CCCl)CCCl)cc1C(=O)OC	-7.91% (inactive)
CCCC[N+]1(C)C2CC(OC(=O)C(CO)c3ccccc3)CC1C1OC12 (stereo not given)	85.3% (active)
c1ccc(CCN2CCC3(CC2)OCCO3)cc1	-10% (inactive)

SMILES	inhibition
CCOP(=O)(OCC)C(NC(=O)NC)C(N)=O (stereo not given)	-7.67% (inactive)
CSc1ccc(C(=O)C2CCCN(Cc3ccn[nH]3)C2)cc1 (stereo not given)	62.7% (active)
COc1ccc(C2NCc3ccc4c(c3-n3cccc32)OCO4)cc1OC (stereo not given)	-9.71% (inactive)
O=c1[nH]c2ccccc2n1C1CCN(C(c2ccnc3ccccc23)c2nnnn2Cc2ccccc2)CC1 (stereo not given)	4.78% (inactive)
COc1cccc(C(=O)N2C[C@H]3C[C@@H](C2)c2cccc(=O)n2C3)c1	-17.6% (inactive)
COC(=O)C1=C(c2ccc(-c3ccccc3)c(F)c2)C[C@@H]2CC[C@H]1N2C(=O)NCc1ccc(F)cc1	1.14% (inactive)
O=C(N/N=C/c1c(O)n(C2CC2)c(=S)[nH]c1=O)c1ccccc1	-8.31% (inactive)
COC(=O)C1=C(c2ccccc2)C[C@@H]2CC[C@H]1N2C(=O)N1CCCCC1	-1.18% (inactive)
CC(C)Oc1cccc(C(=O)C2CCCN(C3CCOCC3)C2)c1 (stereo not given)	62.5% (active)
CC12CCC3C(CCC4CC(=O)CCC43C)C1CC(=NO)C2=O (stereo not given)	-2.57% (inactive)
CSc1nc2ccc(C)cc2c(=O)n1-c1cccnc1	-6.09% (inactive)
O=C(Cc1ccccc1)N1CCN(C2CCCCCC2)CC1	-0.63% (inactive)
COC1C(O)C(C)OC(OC2CCC3(C=O)C(CCC4C3CCC3(C)C(C5=CC(=O)OC5)CCC43O)C2)C1O (stereo not given)	-8.54% (inactive)
Cc1cc(=O)oc2c(C)c(OCC(=O)N3CCN(Cc4ccc5c(c4)OCO5)CC3)ccc12	-1.03% (inactive)
CCCCCCCCCCCCn1ccc(=N)cc1	89.2% (active)
Cc1ccc2c(c1)C1CN(C)CCC1N2C(=O)Cn1nnc(-c2ccccc2F)n1 (stereo not given)	5.84% (inactive)
COc1cc(C(=O)N2Cc3ccc(Br)cc3-n3nncc3C2)cc(OC)c1OC	1.07% (inactive)
O=C(OCCN1CCOCC1)C1(c2ccccc2)CCCC1	35.5% (active)
NC(=O)Nc1cccc(C(F)(F)F)c1	-7.02% (inactive)
CC(C)(C)[C@]1(O)C[C@@H]2OC(=O)C[C@@]23C(=O)O[C@@H]2OC(=O)[C@H](O)[C@]213	-3.8% (inactive)
CC(C)Nc1nc(Cl)nc(NC(C)C)n1	-4.88% (inactive)
